Experiments:
[1] = target: Tyrosine-protein kinase Fer (Homo sapiens) (UniProt P16591); details: at 1 µM
[2] = target: Tyrosine-protein kinase Fes/Fps (Homo sapiens) (UniProt P07332); details: at 0.1 µM
[3] = target: Tyrosine-protein kinase Fes/Fps (Homo sapiens) (UniProt P07332); details: at 1 µM
[4] = target: Fibroblast growth factor receptor 1 (Homo sapiens) (UniProt P11362); details: at 0.1 µM
[5] = target: Fibroblast growth factor receptor 1 (Homo sapiens) (UniProt P11362); details: at 1 µM
[6] = target: Fibroblast growth factor receptor 2 (Homo sapiens) (UniProt P21802); details: at 0.1 µM
[7] = target: Fibroblast growth factor receptor 2 (Homo sapiens) (UniProt P21802); details: at 1 µM
[8] = target: Fibroblast growth factor receptor 3 (Homo sapiens) (UniProt P22607); details: at 0.1 µM
[9] = target: Fibroblast growth factor receptor 3 (Homo sapiens) (UniProt P22607); details: at 1 µM
[10] = target: Fibroblast growth factor receptor 4 (Homo sapiens) (UniProt P22455); details: at 0.1 µM;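 also: values are mean percent inhibition of FGFR4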
Chain of Fibroblast growth factor receptor 4 (Homo sapiens) (P22455 22-802 limits assumed): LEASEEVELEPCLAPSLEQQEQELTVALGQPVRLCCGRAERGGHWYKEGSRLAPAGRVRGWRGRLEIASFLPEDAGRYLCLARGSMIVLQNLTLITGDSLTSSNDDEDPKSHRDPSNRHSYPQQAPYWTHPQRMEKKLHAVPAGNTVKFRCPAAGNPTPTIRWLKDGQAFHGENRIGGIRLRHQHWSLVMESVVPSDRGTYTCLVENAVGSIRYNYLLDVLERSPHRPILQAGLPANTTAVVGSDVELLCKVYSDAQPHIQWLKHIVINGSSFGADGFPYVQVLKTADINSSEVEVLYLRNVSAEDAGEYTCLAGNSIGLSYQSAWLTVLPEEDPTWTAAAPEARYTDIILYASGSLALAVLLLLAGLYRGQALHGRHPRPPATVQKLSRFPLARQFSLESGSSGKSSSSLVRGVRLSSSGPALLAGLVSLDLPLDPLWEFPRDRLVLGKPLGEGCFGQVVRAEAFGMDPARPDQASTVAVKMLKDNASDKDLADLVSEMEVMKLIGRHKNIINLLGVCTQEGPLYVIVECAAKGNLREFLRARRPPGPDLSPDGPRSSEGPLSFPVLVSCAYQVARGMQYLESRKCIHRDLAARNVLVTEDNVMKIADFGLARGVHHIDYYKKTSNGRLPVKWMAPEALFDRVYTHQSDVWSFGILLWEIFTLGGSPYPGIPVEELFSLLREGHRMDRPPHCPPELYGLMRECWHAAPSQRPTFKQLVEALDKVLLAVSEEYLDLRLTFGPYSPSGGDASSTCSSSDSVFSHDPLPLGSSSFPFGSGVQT

Chain of Tyrosine-protein kinase Fes/Fps (Homo sapiens) (P07332 whole entry): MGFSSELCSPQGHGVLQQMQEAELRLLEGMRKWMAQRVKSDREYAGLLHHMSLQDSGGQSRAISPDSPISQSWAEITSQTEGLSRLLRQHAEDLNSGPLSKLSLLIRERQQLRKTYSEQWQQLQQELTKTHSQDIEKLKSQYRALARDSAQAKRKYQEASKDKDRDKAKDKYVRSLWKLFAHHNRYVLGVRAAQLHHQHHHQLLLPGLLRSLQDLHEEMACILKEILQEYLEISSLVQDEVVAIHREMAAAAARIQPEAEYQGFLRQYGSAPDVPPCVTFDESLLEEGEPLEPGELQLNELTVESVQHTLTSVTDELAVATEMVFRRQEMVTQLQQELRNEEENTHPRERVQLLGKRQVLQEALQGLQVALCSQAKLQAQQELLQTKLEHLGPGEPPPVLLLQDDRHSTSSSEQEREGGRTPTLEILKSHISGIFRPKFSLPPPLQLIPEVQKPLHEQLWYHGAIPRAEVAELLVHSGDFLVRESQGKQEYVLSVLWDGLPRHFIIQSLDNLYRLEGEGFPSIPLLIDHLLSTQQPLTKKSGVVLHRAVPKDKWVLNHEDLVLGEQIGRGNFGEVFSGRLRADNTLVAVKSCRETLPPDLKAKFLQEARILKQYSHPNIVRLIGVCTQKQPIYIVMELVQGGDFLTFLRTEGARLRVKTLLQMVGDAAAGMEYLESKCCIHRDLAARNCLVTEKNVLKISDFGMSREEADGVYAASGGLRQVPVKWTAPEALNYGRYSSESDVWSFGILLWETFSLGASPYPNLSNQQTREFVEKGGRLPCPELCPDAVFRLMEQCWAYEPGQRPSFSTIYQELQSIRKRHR
Chain of Fibroblast growth factor receptor 3 (Homo sapiens) (P22607 23-806 limits assumed): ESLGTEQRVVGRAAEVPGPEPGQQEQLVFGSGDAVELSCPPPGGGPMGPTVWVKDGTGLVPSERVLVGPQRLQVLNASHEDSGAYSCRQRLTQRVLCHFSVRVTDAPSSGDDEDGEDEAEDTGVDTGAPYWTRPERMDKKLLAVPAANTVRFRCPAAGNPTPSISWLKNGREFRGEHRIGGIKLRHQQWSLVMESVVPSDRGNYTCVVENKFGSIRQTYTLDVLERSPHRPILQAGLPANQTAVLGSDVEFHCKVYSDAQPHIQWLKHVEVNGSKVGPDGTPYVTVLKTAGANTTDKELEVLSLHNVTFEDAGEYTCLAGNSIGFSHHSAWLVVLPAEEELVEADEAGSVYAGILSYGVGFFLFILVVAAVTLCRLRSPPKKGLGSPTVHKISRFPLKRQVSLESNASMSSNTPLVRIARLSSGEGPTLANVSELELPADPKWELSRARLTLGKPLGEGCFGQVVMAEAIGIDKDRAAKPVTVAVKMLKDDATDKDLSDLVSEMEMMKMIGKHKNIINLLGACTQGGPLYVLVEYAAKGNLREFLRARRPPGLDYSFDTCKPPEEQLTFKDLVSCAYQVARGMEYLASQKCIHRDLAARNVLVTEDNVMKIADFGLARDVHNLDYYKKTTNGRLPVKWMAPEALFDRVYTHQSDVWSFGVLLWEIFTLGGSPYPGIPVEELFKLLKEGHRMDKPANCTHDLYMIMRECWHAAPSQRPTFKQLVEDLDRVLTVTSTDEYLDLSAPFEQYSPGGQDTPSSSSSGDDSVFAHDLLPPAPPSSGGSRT
Chain of Tyrosine-protein kinase Fer (Homo sapiens) (P16591 whole entry, looked up): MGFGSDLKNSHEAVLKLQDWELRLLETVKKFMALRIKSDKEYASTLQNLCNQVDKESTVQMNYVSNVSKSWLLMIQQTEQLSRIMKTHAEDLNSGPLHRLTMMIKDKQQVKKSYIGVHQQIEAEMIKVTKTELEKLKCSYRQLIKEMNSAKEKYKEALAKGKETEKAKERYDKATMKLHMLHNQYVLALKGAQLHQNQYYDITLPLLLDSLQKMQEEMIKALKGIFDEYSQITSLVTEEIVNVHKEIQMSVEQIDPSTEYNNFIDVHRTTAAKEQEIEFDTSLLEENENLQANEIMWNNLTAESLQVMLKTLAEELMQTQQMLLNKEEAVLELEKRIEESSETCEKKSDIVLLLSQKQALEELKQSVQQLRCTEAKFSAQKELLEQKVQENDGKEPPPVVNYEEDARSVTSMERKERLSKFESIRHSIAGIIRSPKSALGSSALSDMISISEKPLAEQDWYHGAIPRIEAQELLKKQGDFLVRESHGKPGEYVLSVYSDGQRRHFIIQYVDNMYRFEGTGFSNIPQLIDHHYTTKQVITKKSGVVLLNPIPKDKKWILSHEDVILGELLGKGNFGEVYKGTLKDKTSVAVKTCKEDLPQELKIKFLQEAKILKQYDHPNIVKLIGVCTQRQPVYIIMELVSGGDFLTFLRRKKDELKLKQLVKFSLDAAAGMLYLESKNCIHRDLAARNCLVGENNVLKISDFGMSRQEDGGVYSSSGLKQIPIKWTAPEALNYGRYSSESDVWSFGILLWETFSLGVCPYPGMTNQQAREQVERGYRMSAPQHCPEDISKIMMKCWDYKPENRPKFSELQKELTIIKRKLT
Chain of Fibroblast growth factor receptor 1 (Homo sapiens) (P11362 22-822 limits assumed): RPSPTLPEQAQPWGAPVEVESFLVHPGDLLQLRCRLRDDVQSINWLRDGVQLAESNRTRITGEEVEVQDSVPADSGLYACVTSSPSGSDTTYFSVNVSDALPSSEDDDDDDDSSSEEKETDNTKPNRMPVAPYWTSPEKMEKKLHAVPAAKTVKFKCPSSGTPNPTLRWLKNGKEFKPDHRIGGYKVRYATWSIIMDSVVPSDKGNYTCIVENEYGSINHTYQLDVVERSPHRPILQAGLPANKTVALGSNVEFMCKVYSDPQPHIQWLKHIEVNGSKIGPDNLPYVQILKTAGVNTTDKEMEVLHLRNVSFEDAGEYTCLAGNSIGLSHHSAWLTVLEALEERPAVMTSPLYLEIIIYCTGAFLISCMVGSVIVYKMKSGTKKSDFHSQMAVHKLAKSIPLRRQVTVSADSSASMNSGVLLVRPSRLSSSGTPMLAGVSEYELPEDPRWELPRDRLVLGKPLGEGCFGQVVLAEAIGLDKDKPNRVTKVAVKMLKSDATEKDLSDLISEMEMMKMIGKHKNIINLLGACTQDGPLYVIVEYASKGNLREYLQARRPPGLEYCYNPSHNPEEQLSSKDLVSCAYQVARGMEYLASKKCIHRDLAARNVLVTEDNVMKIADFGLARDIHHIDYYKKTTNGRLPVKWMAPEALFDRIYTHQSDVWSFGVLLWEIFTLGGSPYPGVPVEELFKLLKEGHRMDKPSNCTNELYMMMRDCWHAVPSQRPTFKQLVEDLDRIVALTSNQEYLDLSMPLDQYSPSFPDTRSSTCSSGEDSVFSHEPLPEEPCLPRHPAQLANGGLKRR
Chain of Fibroblast growth factor receptor 2 (Homo sapiens) (P21802 22-821 limits assumed): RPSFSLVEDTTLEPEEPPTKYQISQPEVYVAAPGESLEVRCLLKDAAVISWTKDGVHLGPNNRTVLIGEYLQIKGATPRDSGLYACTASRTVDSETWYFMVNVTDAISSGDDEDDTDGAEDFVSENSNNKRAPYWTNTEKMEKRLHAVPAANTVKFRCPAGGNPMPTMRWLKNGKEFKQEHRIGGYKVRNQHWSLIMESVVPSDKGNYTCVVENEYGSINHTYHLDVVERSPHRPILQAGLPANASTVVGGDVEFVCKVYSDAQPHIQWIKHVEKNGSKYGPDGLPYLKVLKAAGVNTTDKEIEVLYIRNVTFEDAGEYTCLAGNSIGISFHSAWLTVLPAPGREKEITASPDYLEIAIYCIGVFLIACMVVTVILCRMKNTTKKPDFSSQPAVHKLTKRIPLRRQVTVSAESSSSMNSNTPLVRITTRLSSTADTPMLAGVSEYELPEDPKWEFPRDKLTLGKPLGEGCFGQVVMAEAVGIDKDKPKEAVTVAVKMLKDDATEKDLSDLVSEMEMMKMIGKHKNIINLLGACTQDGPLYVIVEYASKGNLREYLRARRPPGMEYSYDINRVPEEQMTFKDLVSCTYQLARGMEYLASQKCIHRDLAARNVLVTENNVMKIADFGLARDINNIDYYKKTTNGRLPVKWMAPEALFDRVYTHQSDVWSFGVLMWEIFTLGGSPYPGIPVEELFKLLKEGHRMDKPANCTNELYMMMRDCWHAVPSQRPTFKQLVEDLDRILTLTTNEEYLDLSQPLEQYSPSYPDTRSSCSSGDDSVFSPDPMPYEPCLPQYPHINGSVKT

SMILES	inhibition [1] [%]	inhibition [2] [%]	inhibition [3] [%]	inhibition [4] [%]	inhibition [5] [%]	inhibition [6] [%]	inhibition [7] [%]	inhibition [8] [%]	inhibition [9] [%]	inhibition [10] [%]
C[C@@H](Oc1cc(-n2cnc3ccc(OCC4CCN(C)CC4)cc32)sc1C(N)=O)c1ccccc1C(F)(F)F	4.43	-1.88	-1.98	-9.02	13	-3.05	7.56	-0.95	0.66	0.86
COc1cccc(-n2ncc3c(N/N=C/c4ccc(S(C)(=O)=O)cc4)ncnc32)c1	2.49	0.5	0.07	3.99	0.92	-2.62	4.85	1.85	4.08	-2.71
Cc1ccc(O)cc1Nc1ccnc2ccc(S(C)(=O)=O)cc12	18.5	8.11	39.4	7.68	8.34	5.74	14.5	6.01	11	-0.45
Cc1ccc2c(-c3ccnc(Nc4ccc5c(c4)OCCO5)n3)c(-c3ccc(C(F)(F)F)cc3)nn2n1	-0.37	0.95	0.4	0.28	1.17	-1.07	0.36	-1.98	1	1.94
Oc1cccc(-c2nc(-c3ccccc3)[nH]c2-c2ccncc2)c1	0.53	2.34	1.64	1.95	7.19	4	9.16	4.28	5.69	1.36
CN(C)C(=O)O[C@@H]1CN[C@@H](C#Cc2cc3ncnc(Nc4ccc(OCc5cccc(F)c5)c(Cl)c4)c3s2)C1	-0.72	-0.22	1.12	-0.27	1.69	0.19	4.88	-0.96	2.96	-1.62
[O-][S+]1CCN(Cc2ccc(-c3ccc4ncnc(Nc5ccc(OCc6ccccc6)c(Cl)c5)c4c3)o2)CC1	4.1	1.31	1.62	-2.69	1.21	0.85	3.74	-0.22	3.23	-0.05
FC(F)(F)c1ccc(-c2nn3ncccc3c2-c2ccnc(Nc3ccc4c(c3)OCCO4)n2)cc1	12.1	-0.13	1.22	7.55	6.28	6.74	11.1	6.49	6.94	6.29
c1ccc(Nc2ncc(-c3ccccc3)o2)cc1	0.57	3.92	4.9	-1.19	8.3	6.37	10.5	7.27	6.62	2.33
NS(=O)(=O)c1cccc(Nc2cc(-c3ccc(F)cc3)n[nH]2)c1	6.71	2.34	2.7	0.46	3.62	0.78	9.22	8.19	8.88	0.98
CC(C)c1ccc2c(c1)NC(=O)/C2=N/Nc1ccc(S(N)(=O)=O)cc1	1	0.91	-0.14	3.46	-0.01	0.48	5.04	1.14	3.91	2.58
NS(=O)(=O)c1cccc(-c2cc3ccncc3cc2OCc2ccccc2)c1	4.16	4.25	7.11	8.63	10.7	9.37	15.6	8.37	13	0.02
O=C(Nc1ccc(Oc2ccc3[nH]c(NC(=O)c4ccco4)nc3c2)cc1)Nc1cc(C(F)(F)F)ccc1F	5.37	0.02	0.11	-3.4	9.84	-3.04	33.2	-0.92	7.51	-1.82
O=C1Nc2ccccc2/C1=C/Nc1ccc2[nH]c(=O)[nH]c2c1	12.1	4.03	5.17	7.8	16.5	9.08	35	10	33	1.89
Cc1ccc(C(=O)NC2CC2)cc1-c1ccc2[nH]ncc2c1	0.05	-3.18	-3.34	-0.69	-5.16	-3.95	-3.78	-5.18	0.28	1.43
Cc1ccc2c(c1)/C(=N/Nc1ccc(S(N)(=O)=O)cc1)C(=O)N2	0.29	-0.01	0.85	0.1	4.71	2.39	27.2	4.04	26.5	-1.85
CN(C)c1cc2c(Nc3ccc4c(cnn4Cc4ccccc4)c3)ncnc2cn1	7.22	2.58	3.25	2.28	4.22	2.03	2.51	4.39	4.14	0.85

SMILES	inhibition [1] [%]	inhibition [2] [%]	inhibition [3] [%]	inhibition [4] [%]	inhibition [5] [%]	inhibition [6] [%]	inhibition [7] [%]	inhibition [8] [%]	inhibition [9] [%]	inhibition [10] [%]
NS(=O)(=O)c1ccc(Nc2cc(-c3cccc(O)c3)n[nH]2)cc1	7.21	3.6	4.45	7.55	14.2	8.82	15.9	9.15	13.4	-0.72
CS(=O)(=O)Nc1cccc(-c2ccc3c(NC(=O)C4CC4)n[nH]c3c2)c1	0.02	0.9	1.23	-6.27	0.55	-3.44	5.34	1.56	2.41	-5.5
Nc1nccc(-c2c(-c3ccc(F)cc3)nn3cc(C(F)(F)F)ccc23)n1	7.28	5.08	3.62	-4.71	-0.05	0.61	2.87	6.31	1.74	-0.28
CCOc1nccc2c1nc(-c1nonc1N)n2CC	6.51	2.51	2.14	4.54	7.51	3.59	10.6	5	10.9	2.6
CCS(=O)(=O)c1ccc(OC)c(Nc2nccc(N(C)c3ccc4c(C)n[nH]c4c3)n2)c1	34.3	3.93	6.48	8.89	37.3	18.8	56.1	17.4	54.7	-0.42
O=S(=O)(CCOCc1ccc(-c2ccc3ncnc(Nc4ccc(OCc5cccc(F)c5)c(Cl)c4)c3c2)o1)c1ccccc1	-0.81	0.82	1.19	1.05	5.27	-0.62	3.75	0.41	6.24	1.07
NC(=O)c1cccc(Nc2nccc(Nc3cccc(F)c3)n2)c1	14.6	1.24	7.67	9.63	10.2	2.81	13	4.22	9.81	2.38
OCc1ccc(-c2nc(-c3ccccn3)c(-c3ccc4c(c3)OCO4)[nH]2)cc1	5.49	3.6	4.6	5.91	5.71	5.49	10.1	6.26	7.28	0.04
Cc1ccc2c(-c3ccnc(Nc4cccc(C(F)(F)F)c4)n3)c(-c3ccccc3)nn2n1	43.3	3.67	5.17	5.59	8.78	6.45	9.52	7.84	6.97	2.15
ON=C1CCc2cc(-c3nc(C4CCNCC4)[nH]c3-c3ccncc3)ccc21	0.21	0.52	0.86	-5.96	-0.14	-1.99	5.39	3.1	2.75	–
Nc1nccc(-c2c(-c3ccc(F)cc3)ncn2CCCN2CCOCC2)n1	5.14	3.13	2.03	1.48	1.16	2.81	5.14	4.29	2.08	–
N#Cc1c(NC(=O)c2ccccc2F)sc2c1CCCC2	1.99	-0.84	-1.66	-6.27	-0.77	-3.13	-2.53	-2.94	-1.6	1.12
CN1CCN(C(=O)c2ccc(NC(=O)Nc3ccc(N(C)c4ccnc(Nc5ccc(CS(C)(=O)=O)cc5)n4)cc3)cc2)CC1	63.9	7.35	43.4	0.94	4.44	6.7	12.8	4.9	5.11	4.73
CCn1c(-c2nonc2N)nc2c(C#CC(C)(C)O)nc(OCCNC)cc21	1.17	4.11	4.46	6.92	5.9	5.4	6.92	7.79	3.95	4.43
NS(=O)(=O)c1ccc(N/N=C2\C(=O)Nc3ccc(Cl)cc32)cc1	7.24	2.52	2.84	1.63	1	2.43	14.7	5.81	13	-1.18
NC(=O)c1sc(-n2cnc3ccccc32)cc1OCc1ccccc1Br	3.22	2.73	4.01	6.09	6.22	5.8	4.79	5.69	4.87	1.18
